{"source": "ChEMBL document CHEMBL3988442", "about": "“University of Dundee, Small-Polar-MMV Screening Library” (2021)", "note": "The whole screen tested about 53,000 compounds, of which about 900 (1.7%) showed an effect of 50% or more. Many of the other results were omitted from the sample, so strong results are more common in it than they were.", "data": [{"system": "Mycobacterium tuberculosis", "assay": "Cornell - Phenotypic assay to identify agents that inhibit growth of Mycobacterium tuberculosis", "format": "functional", "design": "scale not given: direction of the effect not stated beside the values", "conditions": "10 mM as filed; unlikely as a test dose", "units": {"Percent Effect": "%"}, "values": [{"smiles": "CN(C)c1ncc(CN2CCCC(Nc3ccc4c(c3)OCCO4)C2)s1", "note": "(centres undefined)", "Percent Effect": 37}, {"smiles": "O=C(O)C(F)(F)F.c1cncc(-c2ccc3c(c2)C2(CC3)CCN(c3nncs3)CC2)c1", "Percent Effect": 85.45}, {"smiles": "O=C1CCC(=O)N1c1nn(Cc2ccccc2)cc1Cl", "Percent Effect": -38.92}, {"smiles": "CC(C)c1cc(NC(=O)c2ccc(NC3CC3)nc2)[nH]n1", "Percent Effect": -6.556}, {"smiles": "O=C(CCc1cccs1)N1CCCC1c1noc(C2CC2)n1", "note": "(centres undefined)", "Percent Effect": -0.7961}, {"smiles": "CC(C)=CCN1CCC2(CC1)CC(=O)N(Cc1cc(F)cc(F)c1)C2", "Percent Effect": 20.01}, {"smiles": "COc1cc(C(=O)N2CC(Oc3ccccc3Cl)C2)ccn1", "Percent Effect": 25.67}, {"smiles": "CCNC(=O)[C@@H]1CN(Cc2ccccc2)C[C@H]1C(=O)c1ccc(F)cc1", "Percent Effect": 56.73}, {"smiles": "CN(Cc1nnc(-c2cccs2)o1)C(C(N)=O)c1cccc(F)c1", "note": "(centres undefined)", "Percent Effect": 15.31}, {"smiles": "NC(=O)c1cnc(NC2CCC(c3ccccc3)CC2)c(Cl)c1", "note": "(centres undefined)", "Percent Effect": 57.03}, {"smiles": "Cc1nc(C)c(C(=O)N2CCCC2(C)C(=O)NC2CCCC2)s1", "note": "(centres undefined)", "Percent Effect": -2.69}, {"smiles": "CN(C)CCN(C)c1ccc(-c2nc(COc3ccccc3)no2)cn1", "Percent Effect": 54.95}, {"smiles": "Cl.Cn1ccnc1CNC(=O)c1ccnc(C2CCNCC2)c1", "Percent Effect": -5.824}, {"smiles": "Cc1cc(-c2cnc(NC3CCCC3)nc2-c2ccc(C)o2)on1", "Percent Effect": 92.52}, {"smiles": "O=C(c1ccccn1)N1CCC(Oc2cccnc2)CC1", "Percent Effect": -17.68}, {"smiles": "CCn1c(C)nnc1SCCn1cc(-c2nccs2)nn1", "Percent Effect": -8.266}, {"smiles": "c1cc(C2CCN(c3cnccn3)CC2)ncn1", "Percent Effect": 5.379}, {"smiles": "O=C(Nc1ccccc1OCCc1ccccn1)NC1CCOCC1", "Percent Effect": -20.67}, {"smiles": "Cc1ccc(-c2nc(CCNCc3ccncc3)co2)cc1", "Percent Effect": 55.33}, {"smiles": "CCC1CCCCN1Cc1ncc(C(C)(C)C)o1", "note": "(centres undefined)", "Percent Effect": -71.87}, {"smiles": "COc1nsc2nc(C3CCCN3c3ncccn3)ccc12", "note": "(centres undefined)", "Percent Effect": 56.9}, {"smiles": "Cc1cc(CNC(=O)NC(C)c2ccc(N3CCOCC3)cc2)no1", "note": "(centres undefined)", "Percent Effect": -27.63}, {"smiles": "CN1CCC(Nc2ccc(Cl)cc2OCC(F)(F)F)C1=O", "note": "(centres undefined)", "Percent Effect": 4.127}, {"smiles": "Nc1cc(N2CCOCC(Cc3ccc4[nH]ccc4c3)C2)ncn1", "note": "(centres undefined)", "Percent Effect": 103.2}, {"smiles": "Cc1cccc(C2CCCCCN2Cc2cn(C)nc2C)c1", "note": "(centres undefined)", "Percent Effect": 15.03}, {"smiles": "O=C1CN([C@@H]2CC[C@@H](NS(=O)(=O)c3ccc(F)cc3)[C@H]2O)CCN1", "Percent Effect": 42.43}, {"smiles": "NC(=O)CN1CCC2(CC1)C[C@@H](O)[C@H](c1ccccc1)NC2=O", "Percent Effect": -49.18}, {"smiles": "CCN(CC)c1ccc(NC(=O)NC(C)Cn2cccn2)cn1", "note": "(centres undefined)", "Percent Effect": -29.36}, {"smiles": "CN(C)CCNc1ccc(-c2nc(COc3ccccc3)no2)cn1", "Percent Effect": 16.69}, {"smiles": "CCCNC(=O)c1nn(CC)cc1NC(=O)c1cn(C)nc1C", "Percent Effect": 34.88}, {"smiles": "CCc1nc(CN(C)Cc2nnc(-c3cccs3)o2)cs1", "Percent Effect": 57.32}, {"smiles": "Cc1nc(N2CCOCC2)nc(C)c1NS(=O)(=O)c1ccccc1", "Percent Effect": 18.03}, {"smiles": "Cc1cccc(NS(=O)(=O)c2ccc(C#N)nc2)c1C#N", "Percent Effect": 105.8}, {"smiles": "CN(C1CCCCC1)S(=O)(=O)N1CCN(Cc2ccon2)CC1", "Percent Effect": 27.01}, {"smiles": "COC(=O)COn1c(SC)nc2ccccc2c1=O", "Percent Effect": 75.88}, {"smiles": "O=C(CNC1(c2ccc(Cl)cc2)CCOCC1)NC1CCCC1", "Percent Effect": 28.07}, {"smiles": "Cn1cc(-c2cnc(N3CCOCC3)nc2)cc1C(=O)O", "Percent Effect": 44.3}, {"smiles": "CC(C)(C)CC(=O)N1CCC(c2nn(CCN)c3nccnc23)C1", "note": "(centres undefined)", "Percent Effect": -1.305}, {"smiles": "Cc1nnc2n1CCN(C(=O)c1cc(C)n(-c3ccccc3)c1C)C2", "Percent Effect": -35.93}, {"smiles": "Cc1cc(C)nc(Nc2nccnc2C2CCCN(C(C)C)C2)n1", "note": "(centres undefined)", "Percent Effect": 29.5}, {"smiles": "Fc1ccc(NCc2ncc[nH]2)cc1Br", "Percent Effect": 55.27}, {"smiles": "O=C(O)C(F)(F)F.O=C(O)C(F)(F)F.O=C1[C@H]2CN(Cc3ccc(F)cc3)C[C@H]2CN1CCN1CCCC1", "Percent Effect": -24.72}, {"smiles": "Cn1nc2c(cc1=O)CN(CCc1nc3ccccc3c(=O)[nH]1)CC2", "Percent Effect": 8.475}, {"smiles": "CCn1nc(NC(=O)Cn2ccc(C(C)=O)n2)c2ccccc21", "Percent Effect": 6.087}, {"smiles": "CC(C)c1n[nH]c(C2CN(C(=O)c3ncoc3C(C)C)CCO2)n1", "note": "(centres undefined)", "Percent Effect": -2.194}, {"smiles": "Cc1ccc(C(=O)N2CC(Oc3ccccc3C)C2)s1", "Percent Effect": 67.58}, {"smiles": "Cc1cc2c(cc1Cl)C=CC1(CCN(C(=O)N3CCOCC3)CC1)O2", "Percent Effect": 23.79}, {"smiles": "O=S(=O)(c1ccc(F)cc1F)N1CCCCC1c1nnc2n1CCCC2", "note": "(centres undefined)", "Percent Effect": 10.12}, {"smiles": "Cc1nn(C)c(C)c1NC(=O)CN1CCOC(CN(C)C)C1", "note": "(centres undefined)", "Percent Effect": 13.8}, {"smiles": "Cc1cc(C[C@@H]2CCC[C@H]2NCc2cc(C)c(O)c(C)c2)on1.O=C(O)CC(O)(CC(=O)O)C(=O)O", "Percent Effect": 77.55}, {"smiles": "CN(C)C(CNC(=O)c1nc(N2CCCC2)ncc1Cl)c1ccco1", "note": "(centres undefined)", "Percent Effect": 22.7}, {"smiles": "CCCN1CCN(Cc2cc(Cl)cc(Cl)c2)[C@H]2CS(=O)(=O)C[C@H]21", "Percent Effect": -17.23}, {"smiles": "CCOc1ccccc1-n1c(C2CC(=O)N(C)C2)n[nH]c1=O", "note": "(centres undefined)", "Percent Effect": -16.7}, {"smiles": "CO[C@H]1CCN(c2nnc(C)s2)C[C@@H]1Cc1cccc(C)c1.O=C(O)C(F)(F)F", "Percent Effect": 15.98}, {"smiles": "CNc1cc(C)nc(-c2cc(NC3CCNCC3)nc3[nH]ccc23)n1", "Percent Effect": 12.28}, {"smiles": "CCCn1cc(-c2ccnc(NC3CCc4ccccc4C3)n2)c(C)n1", "note": "(centres undefined)", "Percent Effect": 8.734}, {"smiles": "Cc1cc(C)nc(N2CCC(c3cc(CCO)[nH]n3)C2)n1", "note": "(centres undefined)", "Percent Effect": 21.68}, {"smiles": "COc1cccc(-c2noc3c2CN(c2ncnc4c2CCC4)CC3)c1", "Percent Effect": 35.28}, {"smiles": "CCOC(C)c1nc(Cn2cc(C)cn2)cs1", "note": "(centres undefined)", "Percent Effect": 25.14}, {"smiles": "COc1cccc(C2C3=C(COC3=O)Nc3[nH]nc(C)c32)c1O", "note": "(centres undefined)", "Percent Effect": -49.1}, {"smiles": "O=C(NC1CCN(CC2CC2)C1)N1CCC(OC2CCCCC2)CC1", "note": "(centres undefined)", "Percent Effect": 28.71}, {"smiles": "Cc1ccc(N2CCN(c3ccccc3C)CC2C)nn1", "note": "(centres undefined)", "Percent Effect": 29.54}, {"smiles": "CC(C)(C)C(=O)N1C[C@@H](F)[C@@H](OCc2nc3ccccc3o2)C1", "Percent Effect": 16.14}, {"smiles": "CN1C(=O)C(C)(C)COc2ccc(NS(=O)(=O)Cc3ccccc3)cc21", "Percent Effect": -4.912}]}]}
